Experimental data from PubChem BioAssay.
Potency and affinity values are given separately. Records with an inconclusive call do not appear. A number with no mark means an inactive call. The source made the active and inactive calls. How the calls were made is not given here.

Test: non-specific cell cytotoxicity, dose response, cytotoxicity control for PAX8 inhibitor project, plate reader, dry powder samples (AID 743021)
Conditions: cell line, non-specific cytotoxicity counter-screen; series mostly up to 35 µM; activity change, negative = cytotoxicity: at the top concentration

SMILES	activity change, negative = cytotoxicity	outcome
Cc1ccc(CCc2nnc(SCC(=O)Nc3cccc(Cl)c3)n2-c2ccccc2)o1	-9.49%	–
CN(N=Nc1nc[nH]c1C(N)=O)C1CCCCC1	33.7%	–
CCSc1nsc(NC(=O)Nc2cccc(F)c2)n1	-6.8%	–
CCOc1ccc(C(=O)C(CN2CCOCC2)c2ccccc2)cc1 (stereo not given)	28.2%	–
C[C@H](NC(=O)c1ccco1)C(=O)Nc1cccc([N+](=O)[O-])c1	11.2%	–
CC(=O)c1sc(NC(=O)CCS(=O)(=O)c2ccc(Cl)cc2)nc1C	24.3%	–
COc1cccc2c1C(=O)c1c(O)c3c(c(O)c1C2=O)C[C@](O)(C(C)=O)C[C@H]3O[C@@H]1C[C@@H](N)[C@@H](O)[C@@H](C)O1	34.6%	–
CC(/C=C1\SC(=O)N(CC(=O)Nc2ccc(O)cc2)C1=O)=C\c1ccccc1	26.6%	–
BrC(=C\c1ccccc1)/C=N/n1cnnc1	26.4%	–
COc1ccc(S(=O)(=O)N(C)C[C@H]2Oc3ccc(NC(=O)Nc4ccc(C(F)(F)F)cc4)cc3C(=O)N([C@H](C)CO)C[C@@H]2C)cc1	7.85%	–
Cc1cc(C)n(-c2nc(NCCN(C)C)c3c4c(sc3n2)CCCC4)n1	-16.8%	–
O=c1cc(C(Cl)(Cl)Cl)oc2c1ccc1ccccc12	21.8%	–
CCCCn1c(N)c(N(CCC(C)C)C(=O)COC(=O)c2ccc([N+](=O)[O-])s2)c(=O)[nH]c1=O	19.1%	–
Cn1nnnc1Sc1ncnc2scc(-c3ccc([N+](=O)[O-])cc3)c12	1.61%	–
CN=c1scc(-c2cccs2)n1/N=C/c1ccccc1O	-20.4%	–
Cc1ccc2nc(NNC(=O)c3ccc(S(=O)(=O)N4CCc5ccccc5C4)cc3)sc2c1	5.89%	–
O=C(Nc1ccc(Cl)cc1)/C(=C/c1cccc(O)c1)c1nc2ccccc2s1	21.4%	–
O=C(Nc1ccccc1)Nc1cc(OCC(F)(F)F)cc(OCC(F)(F)F)c1	-0.948%	–
COC(=O)[C@@]12C[C@@H](CC(=O)N3CCN(C(=O)c4ccco4)CC3)C(=O)N(Cc3ccccc3)C1=CCC(C)(C)C2	11.2%	–
CC[C@]1(O)C[C@@H]2CN(CCc3c([nH]c4ccccc34)[C@@](C(=O)OC)(c3cc4c(cc3OC)N(C)[C@H]3[C@@](O)(C(=O)OC)[C@H](OC(C)=O)[C@]5(CC)C=CCN6CC[C@]43[C@@H]65)C2)C1	4.97%	–

SMILES	activity change, negative = cytotoxicity	outcome
CC(=O)Nc1ccc(NC(=O)c2nc(S(=O)(=O)Cc3ccccc3)ncc2Cl)cc1	-96.3%	–
COc1cccc2c1C(=O)c1c(O)c3c(c(O)c1C2=O)CC(O)(C(C)=NNC(=O)c1ccc(Cl)c(Cl)c1)CC3OC1CC(N)C(O)C(C)O1 (stereo not given)	-3.99%	–
CCN(CC)c1ccc2c(cc1=O)[C@@H](NC)CCc1cc(OC)c(OC)c(OC)c1-2	–	inactive
Oc1ccc(C[C@H]2CN([C@@H](Cc3ccc(O)cc3)CN3CCC[C@@H]3CN3C(=S)NC[C@@H]3Cc3ccccc3)C(=S)N2CC2CCCCCC2)cc1	0.957%	–
COc1ccc(OC)c2sc(N(CCCN(C)C)C(=O)CCS(=O)(=O)c3ccccc3)nc12	7.78%	–
O=C(Nc1cc(S(=O)(=O)N2CCCCC2)ccc1Cl)c1ccccc1NS(=O)(=O)c1ccc(F)cc1	13.7%	–
O=C(COC(=O)c1ccco1)Nc1cccc(S(=O)(=O)N2CCOCC2)c1	-1.07%	–
CN1CC(=O)N2C(c3ccc(Cl)cc3)c3[nH]c4ccccc4c3C[C@H]2C1=O (stereo not given in full)	-13.7%	–
CCCCCc1cc(=O)oc2c(C(CCN3CCCCC3)c3ccc4c(c3)OCO4)c(OC)cc(OC)c12 (stereo not given)	-10.6%	–
Cn1nnnc1Sc1ncnc2scc(-c3ccc[nH]3)c12	34%	–
CCC(=O)N1CCN(c2ccc(NC(=O)c3ccc([N+](=O)[O-])o3)cc2)CC1	49.5%	–
COc1cc(NC(=O)c2ccc([N+](=O)[O-])o2)ccc1NC(=O)c1ccco1	-29.8%	–
Cc1ccc(S(=O)(=O)NCc2ccc(C(=O)N3CCN(c4ccc([N+](=O)[O-])cc4)CC3)cc2)cc1	0.734%	–
O=C(Cn1ncc(Cl)c(Cl)c1=O)Nc1ccc2c(c1)OCO2	4.63%	–
C=C1C(=O)[C@]23C[C@H]1CC[C@H]2[C@]1(C)[C@@H](OC(C)=O)CC[C@@](C)(C(=O)O)[C@H]1C[C@@H]3O	-32%	–
O=C(Cn1ncc(Cl)c(Cl)c1=O)NC(=O)NC1CCCCC1	-16.3%	–
CC(C)=CCNc1ncnc2c1c(C#N)cn2C1OC(CO)C(O)C1O (stereo not given)	24.5%	–
CN1C(=O)/C(=C\C(=O)c2cccs2)c2ccccc21	-12.2%	–
COc1cccc(-c2nc(CS(=O)(=O)CC(=O)NCCCN3CC(C)CC(C)C3)c(C)o2)c1 (stereo not given)	-1.74%	–
C=CC[C@@H](CC(=O)N[C@H](CO)Cc1ccccc1)C(=O)N[C@H](COC(=O)[C@@H](CC=C)Cc1ccc(F)cc1)Cc1c[nH]c2ccccc12	-17.6%	–
